# Test results reported in PubChem BioAssay AID720518 (National Center for Advancing Translational Sciences (NCATS), 2013).
# Records with an inconclusive call do not appear. Calls of active or inactive are those of the source. Calls follow the shape of the full dose curve.
# Assay: qHTS for Inhibitors of Cell Surface uPA Generation: Wild-type Protective Antigen (WT-PrAg) Counterscreen for Cherry-picked Compounds; as to activity (protection): 0% is about no effect
# Details: cells, WT protective antigen toxicity counterscreen; series mostly up to 115 µM; activity (protection): at the top concentration
# Potency is read from the fitted curve at half-maximal effect.
Compound,activity (protection),Potency
O=C1c2ccccc2[C@@H]2C[C@H](NC34CC5CC(CC(C5)C3)C4)[C@@H](O)CCN12,-1.03% (inactive),–
CC(=O)c1cccc(NC(=O)N2C3CCC2CC(O)(c2cccnc2)C3)c1 (stereo not given),2.27% (inactive),–
Cc1cnc(CNC(=O)CC2C(=O)NCCN2Cc2ccccc2C(F)(F)F)cn1 (stereo not given),0.0975% (inactive),–
COc1ccc(C(c2sc3nc(C)nn3c2O)N2CCC(C(N)=O)CC2)cc1OC (stereo not given),-1.53% (inactive),–
CC1(c2cccc([N+](=O)[O-])c2)CC(C)(C)N(C(=O)c2ccccc2)c2ccccc21 (stereo not given),-1.21% (inactive),–
CCCNC(=O)C1CCC(CNS(=O)(=O)c2ccc3c(c2)CC(C)N3C(C)=O)CC1 (stereo not given),-0.174% (inactive),–
CCOC(=O)C1CCCN(CC(=O)Nc2ccc(C(=O)Nc3ccccc3OC)cc2)C1 (stereo not given),2.21% (inactive),–
C=CCc1cc(S(=O)(=O)c2ccc(O)c(CC=C)c2)ccc1O,4.47% (inactive),–
C[C@H](O)[C@@H]1C(=O)N2CCc3ccc(-c4cccc(F)c4)cc3[C@@H]2C[C@@H]1N(C)C(=O)C(C)(C)C,-2.29% (inactive),–
COc1cccc(NC(=S)NCc2ccc3c(c2)cc(C)n3C)c1,-1.73% (inactive),–
Cc1ccc(S(=O)(=O)N2CCN(C(=O)c3n[nH]c(=O)c4ccccc34)CC2)cc1,-0.765% (inactive),–
NC(=O)c1cc2c3ccccc3ccn2c1-c1ccccc1,-1.66% (inactive),–
OCCN(Cc1ccccc1)CC(O)COc1ccc2c(c1)OCO2 (stereo not given),-0.0373% (inactive),–
Cc1ccc(C23CC4CC(CC(C(=O)NN)(C4)C2)C3)cc1,-1.5% (inactive),–
O=C(COC(=O)c1cc([N+](=O)[O-])ccc1NCCO)NCc1cccs1,-0.253% (inactive),–
O=C(CNC(=O)c1ccc(Br)o1)NNC(=O)c1ccccc1,-0.857% (inactive),–
O=C(CSC1=NS(=O)(=O)c2ccccc2N1)Nc1nccs1,0.09% (inactive),–
O=C1NC(CCc2ccccc2)C(=O)N1Cc1ccccc1Cl (stereo not given),4.02% (inactive),–
COc1cccc(CNC(=O)C2CCCN(S(=O)(=O)c3ccc4c(c3)C(C)(C)C(=O)N4C)C2)c1 (stereo not given),0.799% (inactive),–
COc1ccc(C(=O)NCCOC(C)C)cc1OC1CCN(C(C)=O)CC1,-0.503% (inactive),–

Compound,activity (protection),Potency
c1ccc(C2[C@H]3CN(Cc4cccnc4)[C@H](c4ccccc4)C34CC2(c2ccccc2)C4)cc1 (stereo not given in full),2.02% (inactive),–
O=C(Nc1ccc2c(c1)CCC2)Nc1ccc2c(c1)OCO2,1.26% (inactive),–
CCN1CCCCC(=N/O)/C(=N/O)CCCC1,3.08% (inactive),–
CCn1c2ccccc2c2n[nH]c(=S)nc21,-0.605% (inactive),–
C=CCNC(=S)NCC=C,1.06% (inactive),–
COc1ccc(C(=O)NCC(=O)N/N=C/c2c(C)[nH]c3ccccc23)cc1,0.57% (inactive),–
O=[N+]([O-])c1cccc2c(N3CCOCC3)ccnc12,-2.37% (inactive),–
CC(=O)c1cnc2nc(SCc3cccc(C)c3)nn2c1C,-1.51% (inactive),–
CCOCc1nnc(NC(=O)C2CCN(C(=O)C3CC(=O)N(c4ccc(C)cc4)C3)CC2)s1 (stereo not given),-1.11% (inactive),–
COc1ccc(C(C(=O)NC2CCCC2)N(C(=O)c2ccoc2C)c2ccc(C)c(C)c2)cc1 (stereo not given),-1.73% (inactive),–
CCN(c1ccccc1)S(=O)(=O)c1ccc(NC(=O)c2ccco2)cc1,-1.51% (inactive),–
Cc1ccc(C(=O)NNC(=O)CNc2cccc(Cl)c2)cc1,-0.357% (inactive),–
N/C(=N/OC(=O)c1ccccc1F)c1nonc1N,-1.6% (inactive),–
O=C(O)CSc1nnc(COc2ccccc2)n1-c1ccccc1,-0.315% (inactive),–
CCOc1cc(/C=C(\C#N)C(=O)NCc2cccnc2)ccc1O,-1.63% (inactive),–
COCCN(C(=O)c1ccccc1OC)c1nnc(C)s1,-1.62% (inactive),–
O=C1C=CC(O)(c2cc(=O)c3c(O)cc(O)cc3o2)C=C1,–,16.5 µM (active)
Cc1cccc(CNc2ccc(C(CC(N)=O)NC(=O)c3cccc(Br)c3)cc2[N+](=O)[O-])c1 (stereo not given),0.204% (inactive),–
CC1(C(=O)OCC(=O)Nc2ccc(Cl)cn2)CC1(Cl)Cl (stereo not given),5.25% (inactive),–
C[n+]1c2cc(N)ccc2cc2ccc(N)cc21,-2.06% (inactive),–
